The structures appear in SMILES notation. Records with an inconclusive call do not appear. Calls of active or inactive are those of the source. The call rests on the fitted dose curve; in most records, active means well fitted inhibition curve with a large enough effect; inconclusive means small, poorly fitted or top-dose-only effect; inactive means no such curve, though single readings can be large or run the other way.
Potency means the concentration at half of the fitted maximal effect.

This experiment can be described thus: InCell qHTS Assay for Inhibitors of the mTORC1 Signaling Pathway in MEF (Tsc2-/-, p53-/-) Cells: Hit Validation.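 Further: phospho-S6 Ser235/236 signal normalized to propidium iodide cell count per well; nearly all actives have a fitted effect of over 75% in size.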 As to conditions: phospho-rpS6 immunofluorescence, 24 h; activity change, negative = inhibition: at 38.3 µM (top of the series).
Consider `CCOc1cc(C2CC(=O)Nc3cc4c(cc32)OCCO4)ccc1O` (configuration not stated), for which the activity change, negative = inhibition is -100%.
Take `O=C(NCCc1ccc(Cl)cc1)C(=O)NCC(c1cccs1)S(=O)(=O)c1cccs1` (configuration not stated): the activity change, negative = inhibition was -100%.
On the same count and under the same terms, under `COc1ccccc1C(=O)Nc1ccc2nc(N3CCC(C)CC3)cc(C)c2c1` stands -100%; under `Cn1nc(-c2ccc(OCC(=O)Nc3ccc(Cl)cc3)cc2)c2ccccc2c1=O`, -100%.
The same measure, in the same setting: under `CCCOc1cccc(C2c3c(-c4ccccc4O)n[nH]c3C(=O)N2Cc2ccco2)c1` (configuration not stated) stands -100%.
On the same count and under the same terms, under `CC1CCN(S(=O)(=O)c2ccc3nc(Nc4cccc(C(F)(F)F)c4)ccc3c2)CC1` stands -100%; under `COc1ccc(OCC(=O)NCc2ccc3c(c2)CCN3C(=O)c2ccccc2)cc1`, -100%; under `CCOc1ccc(S(=O)(=O)Nc2ccc(OC)c(Cl)c2)c2cccnc12`, -100%.
Consider `CCOc1ccccc1NS(=O)(=O)c1ccc(-c2cnc(C3CC3)o2)cc1`, for which the activity change, negative = inhibition was -100%.
Turning to `CCCCNC(=O)c1ccc2c(c1)N=C(CC)c1ccccc1S2`, the activity change, negative = inhibition is -16%.
On to `Cc1cccc(NC(=O)Cn2cc(C(=O)c3ccco3)c3ccccc32)c1C`, for which the activity change, negative = inhibition was -100%.
As for `Cc1nn(CCCC(=O)NCc2ccccc2)c(=O)c2c1sc1ccccc12`, the activity change, negative = inhibition was -100%.
Same read-out and setting: under `Cc1ccc2occ(CC(=O)Nc3ccc(Cl)c(C(F)(F)F)c3)c2c1` stands -100%; under `CCOc1ccc(CCNCc2c(C(=O)O)n(Cc3ccc(C)cc3)c3cc(OC)ccc23)cc1`, -100%.
In the case of `COc1cc(C(=O)NC(c2ccccc2Cl)c2cc(Cl)c3cccnc3c2O)cc(OC)c1OC` (configuration not stated), the activity change, negative = inhibition was -100%.
On to `Cc1ccc(-c2csc(-c3cc4c([nH]c3=O)CC(c3ccccc3)CC4=O)n2)cc1` (configuration not stated), for which the activity change, negative = inhibition is -100%.
Same read-out and setting: under `CCCCN(C)CCNC(=O)c1cc2c(=O)n(C)c3ccccc3c2n1C` stands -100%; under `Cc1nn(C(C)C(=O)NC2CCC(C)CC2)c(=O)c2c1sc1ccccc12` (configuration not stated), -100%; under `CCOc1ccccc1Nc1nc(-c2cccc(Cl)c2)c2c(n1)-c1ccccc1OC2`, -100%.
`Cc1ccc(-c2noc(CCC(=O)N(C)c3ccccc3F)n2)cc1`: the activity change, negative = inhibition is -100%.
Same read-out and setting: under `COc1ccc(CC(=O)Nc2sc3c(c2C(=O)Nc2cccc(C)c2)CCCCC3)cc1` stands -17.5%.
Same read-out and setting: under `COc1cc(NC(=O)CSc2ccc(-c3ccccn3)nn2)cc(OC)c1` stands -100%; under `O=C(CN1C(=O)C(c2ccc(F)cc2)=NC12CCCCCC2)Nc1ccccc1Cl`, -100%; under `COc1ccc(NC(=O)CSc2c3c(nc4ccccc24)CCC3)c(OC)c1`, -100%.
Take `CCCCS(=O)(=O)c1nc(-c2ccc(Br)cc2)cc(-c2ccccc2)c1C#N`: the Potency is 16.5 µM (active).
Regarding `CN1CCN(C(CNC(=O)C(=O)Nc2cccc(Cl)c2)c2ccc3c(c2)OCO3)CC1` (configuration not stated), the activity change, negative = inhibition was -100%.
As to `Cc1ccc(OCC(O)Cn2c(=N)n(CCN3CCCCC3)c3ccccc32)cc1` (configuration not stated), the Potency is 16.5 µM (active).
As for `Cc1c(C(=O)Nc2ccc(F)cc2F)nnn1-c1ccccc1Br`, the activity change, negative = inhibition is -100%.
Same read-out and setting: the value for `Cc1cccc(N2CCN(C(=O)c3ccc(CS(=O)c4cccc(Cl)c4)o3)CC2)c1C` (configuration not stated) was -17.3%.
Take `COc1ccccc1CCNC(=O)C1CCN(c2nnc(-n3cccc3CNc3ccc(C)cc3)s2)CC1`: the activity change, negative = inhibition was -100%.
For the compound `CCCSc1ncc(Cl)c(C(=O)Nc2ccc(S(=O)(=O)N3CCCCC3C)cc2)n1` (configuration not stated), the activity change, negative = inhibition was -100%.
In the case of `CCOC(=O)c1c(NC(=O)c2nc(S(C)(=O)=O)ncc2Cl)sc(C(C)=O)c1C`, the Potency is 3.69 µM (active).
On to `CN(C)c1ccc(NC(=O)Cn2cc(S(=O)(=O)Cc3ccccc3Cl)c3ccccc32)cc1`, for which the activity change, negative = inhibition is -29.2%.
The same measure, in the same setting: the value for `O=C(c1ccco1)n1nc(-c2ccc(Cl)cc2)nc1NCc1ccccc1` was -100%.
In the case of `CCOCc1cc(CN2CCN(c3ccccc3OC)CC2)c(O)c2ncccc12`, the Potency was 2.07 µM (active).
As to `Cc1cccc(OCC(=O)Nc2ccc3c(c2)N(C)C(=O)c2ccccc2S3)c1`, the activity change, negative = inhibition was -100%.
`COc1ccc(OC)c(NC(=O)c2nc(S(=O)(=O)Cc3ccc(F)cc3)ncc2Cl)c1`: the Potency is 2.61 µM (active).

Source of the values: PubChem BioAssay AID651791 (National Center for Advancing Translational Sciences (NCATS), 2012).
